Molecules are shown by their SMILES. About 25 (1%) of roughly 2,000 compounds were called active. Only a selection was taken, and actives are over-represented in it overall. Unmarked numbers belong to inactive results.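 Rule for the calls: active = log2 luciferase ratio at or below -0.5849, meaning signal at two thirds of solvent-only control or lower; inactive = the rest.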

The experiment can be described thus: inhibitors of EIF4E gene expression, primary screen, cell-based, HT1080, luciferase reporter (AID 1224817).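 Note: luciferase reports endogenous eIF4E expression since it is co-expressed from the native EIF4E locus.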 To be noted: HT1080 EIF4E-luc2 knock-in reporter, 16 h, at 2.5 µM, hits give low values. Background: Reporter assays use an easily measured gene product as a stand-in for the process of interest.
Turning to `CC1CCCC(CC(=O)O)(CC(=O)O)C1` (centres undefined), the log2 luciferase activity ratio was 0.274.
Regarding `O=C1OC(c2ccc(O)c(-c3ccccc3)c2)(c2ccc(O)c(-c3ccccc3)c2)c2c(Cl)c(Cl)c(Cl)c(Cl)c21`, the log2 luciferase activity ratio was -0.153.
As for `CC1CC(C)CN(S(=O)(=O)c2cc(Cl)c(Oc3ccc([N+](=O)[O-])cc3Cl)c(Cl)c2)C1` (centres undefined), the log2 luciferase activity ratio is 0.55.
For the compound `C[N+](C)(C)/N=C/c1ccc(O)c(O)c1`, the log2 luciferase activity ratio is -0.303.
Take `Oc1cccnc1CN1CCCCC1`: the log2 luciferase activity ratio is -0.635 (active).
`Cc1cc(N=Cc2c(CO)cnc(C)c2O)c(N=Cc2c(CO)cnc(C)c2O)cc1C.[Zn]`: the log2 luciferase activity ratio is 0.374.
To `CC1(CC(=O)O)OC2CCCCCC2O1` (stereo not drawn) (tested in a mixture with another compound) belongs 0.0163.
To `Clc1ccc2c(NCCNC3CCCCC3)ccnc2c1` belongs -0.0725; to `Fc1cccc(Cl)c1/C=N\N=C1c2ccccc2-c2ccccc21`, -0.123; to `O=C(O)Cc1c(O)ccc2ccccc12`, -0.364.
To `O=C(O)C(=O)/C=C(\O)c1ccc(Br)cc1` belongs -0.065; to `Cc1c(-c2nc(N)nc(C3CC3)c2C)nc(N)nc1C1CC1`, -0.199.
For `C/C(=N\NC(=O)c1ccncc1)c1ccccc1Cl`, the log2 luciferase activity ratio was 0.497.
Take `CN(C)Cc1c[nH]c2nc[nH]c(=O)c12`: the log2 luciferase activity ratio was 0.205.
Turning to `Nc1ccc2[nH]cc(CCC(=O)O)c2c1`, the log2 luciferase activity ratio was -0.0435.
In the case of `Cc1c2cccc(Sc3ccccc3)c2c2c3c(cccc13)[S+](c1ccccc1)C2` (centres undefined) it was 0.38; in that of `O=C(O)[C@@H]1[C@H](C(=O)O)[C@H](C(=O)O)C[C@@H]1C(=O)O`, -0.306; in that of `OC(Cc1ccccc1)(Cc1ccccc1)c1ccccc1`, -0.0177.
Consider `NNC(=O)C(O)C(O)C(=O)NN` (centres undefined), for which the log2 luciferase activity ratio was 0.225.
Take `N=c1ncn(C/C=C/c2ccccc2)c2nc[nH]c12`: the log2 luciferase activity ratio is 0.287.
With `C[C@@H]1C[C@H]2[C@@H]3CCC4=CC(=O)C=C[C@]4(C)[C@@]3(Cl)[C@@H](Cl)C[C@]2(C)[C@@]1(O)C(=O)COP(=O)(O)O`, the log2 luciferase activity ratio was 0.28.
To `O=C(O)CC(C(=O)O)c1ccccc1[N+](=O)[O-]` (centres undefined) belongs -0.346; to `NCCN1C(=O)c2ccccc2C1(O)c1ccc(Cl)cc1` (centres undefined), 0.275.
To `COC(=O)C1OC(SCCN)C(O)C(O)C1O` (centres undefined) belongs 0.246; to `CC[C@@H]1CN(C)[C@H]2Cc3c([nH]c4ccccc34)C(=O)C[C@H]1C2C(=O)OC` (some centres undefined), -0.243; to `CC(=O)CC(=O)Nc1ccc2ccccc2c1`, 0.376.
As for `OC(Cc1cccnc1)(c1ccccc1)c1ccccc1`, the log2 luciferase activity ratio is -0.0482.
To `Nc1ccc(N=Nc2ccc(-c3ccc(O)cc3)cc2)c2ccc(S(=O)(=O)O)cc12` belongs 0.247; to `NCC(=O)Nc1ccccc1`, -0.679 (active).

These data come from PubChem BioAssay AID1224817 (Yan Lab, Georgia Cancer Center, Augusta University, 2016).
